Screening results: PubChem, National Center for Advancing Translational Sciences (NCATS)
IL1B secr inh: inflammasome signaling inhibition, IL-1 beta readout; THP-1 LPS/ATP IL-1B secretion, AlphaLISA, 16 h; stronger effect = lower value; activity change, % at 57.5 µM; hit rate 4.7% among 360,000; AID 743279; in the data active = activity change below about -50%; inconclusive = mostly about -30% to -49%
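THP-1 cells pretreated 1 hr with compounds (up to 57.5 uM final), then stimulated with LPS (250 ng/mL final) plus ATP (1.25 mM final); secreted IL-1B measured by AlphaLISA after 16 hr, decreased signal indicating inhibition.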
DT40 TDP1 no CPT: qHTS for Inhibitors of human tyrosyl-DNA phosphodiesterase 1 (TDP1): qHTS in cells in absence of CPT | DT40 Tdp1-/- hTDP1 cells, no CPT, ATP luminescence, 48 h | Potency, µM (doses to about 46.2 µM), inactives show at the highest dose activity change, negative = growth inhibition, hits mostly inhibitors | hit rate 15% among 420,000; also: potency is read from the fitted curve at half-maximal effect; nearly all actives have a fitted effect of over 55% in size
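No-CPT arm: Tdp1-/-;hTDP1 DT40 cells (400/well) plus compounds, incubated ≥48 hr at 37 °C. Readout CellTiter-Glo luminescence.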
DT40 TDP1 CPT: DT40-hTDP1 cell growth loss with CPT; Potency, µM (doses to about 46.2 µM), inactives show top-dose activity change, negative = growth inhibition, usual class: inhibitors; chicken DT40 Tdp1-/-;hTDP1 cells + 20 nM CPT, ATP luminescence, 48 h; hit rate 12% among 420,000; also: potency is read from the fitted curve at half-maximal effect; nearly all actives have a fitted effect of over 55% in size
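Chicken DT40 Tdp1-/- cells stably complemented with human TDP1 were seeded at 400 cells/well in medium containing 20 nM camptothecin, exposed to pin-transferred compounds, and grown at 37 °C for at least 48 hr. Viability was read as ATP luminescence.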
ELG1 DNA repair: inhibitors of ELG1-dependent DNA repair in HEK293T cells; HEK293T ELG1-luciferase reporter, luminescence, 16 h; DNA damage induced by 5-fluorouridine; Potency, µM (titrated, usually from 46.1 µM), for inactives: at the top dose activity change, negative = inhibition, usual class: inhibitors; hit rate 2.3% among 330,000; AID 504467; also: potency is read from the fitted curve at half-maximal effect; nearly all actives have a fitted effect of over 55% in size
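5-Fluorouridine DNA damage + compound/DMSO, 2,000 cells/well, 16 h, 37 °C/5% CO2. ONE-Glo, 30 min RT, luminescence. Readout = decrease in reporter signal.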
Gal4-VP16 FLuc: counter-screen for ROR gamma inhibitors: Gal4-VP16 reporter; Potency, µM (doses to about 53.6 µM), without a hit: at the top dose activity, negative = inhibition, hits mostly inhibitors; Drosophila S2 Gal4-VP16 UAS-luciferase, luminescence, 20 h; AID 2546; hit rate 3.5% among 310,000;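 also: Gal4-VP16 expression switched on by copper sulfate through the metallothionein promoter; potency is read from the fitted curve at half-maximal effect; nearly all actives have a fitted effect of over 50% in size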
RORgamma inh: ROR gamma (mouse) transcription inhibition; P51450; Drosophila S2 Gal4-RORgamma UAS-luciferase reporter, 20 h; Potency, µM (doses to about 53.6 µM), without a hit: top-dose activity change, negative = inhibition, hits mostly inhibitors; hit rate 5.4% among 310,000; also: potency is read from the fitted curve at half-maximal effect; nearly all actives have a fitted effect of over 60% in size
Target sequence (P51450 whole entry, looked up, the tested form may be a part): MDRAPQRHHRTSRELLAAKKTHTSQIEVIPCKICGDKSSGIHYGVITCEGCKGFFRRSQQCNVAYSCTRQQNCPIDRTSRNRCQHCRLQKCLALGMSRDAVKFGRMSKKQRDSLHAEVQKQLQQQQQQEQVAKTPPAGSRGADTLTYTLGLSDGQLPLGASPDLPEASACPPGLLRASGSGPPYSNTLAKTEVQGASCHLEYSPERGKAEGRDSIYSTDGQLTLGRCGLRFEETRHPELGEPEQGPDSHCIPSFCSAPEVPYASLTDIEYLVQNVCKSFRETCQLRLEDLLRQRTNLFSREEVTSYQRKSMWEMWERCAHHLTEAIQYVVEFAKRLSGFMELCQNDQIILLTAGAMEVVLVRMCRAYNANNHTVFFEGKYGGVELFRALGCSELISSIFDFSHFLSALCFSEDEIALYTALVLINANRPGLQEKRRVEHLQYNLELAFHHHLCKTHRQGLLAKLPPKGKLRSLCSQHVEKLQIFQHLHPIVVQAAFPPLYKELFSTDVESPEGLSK
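Stably transfected Drosophila Schneider cells are the test system, with ROR gamma fused to Gal4 and luciferase under UAS control; luminescence is read after 20 hr of 700 uM copper sulfate induction at ambient temperature.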
An asterisk follows results filed as active; i = inactive; ? = inconclusive; / = no result given; [ ] = another dose, or the depositor's remark. Hits are enriched below; roughly 21% of the tested compounds scored in any of these assays. Unless noted, calls follow the shape of the dose curve; as a rule, active = well fitted curve in the direction sought with a large enough effect; inconclusive = small, poorly fitted or top-dose-only effect, or another doubt; inactive = no such curve, though single readings can be large; an effect the other way counts as inactive or inconclusive. % is scaled to controls: 0 for no effect and ±100 for the full control effect.

SMILES	IL1B secr inh	DT40 TDP1 no CPT	DT40 TDP1 CPT	ELG1 DNA repair	Gal4-VP16 FLuc	RORgamma inh
CN(C)c1ccc(/C=C/c2ccnc3ccc(-c4ccccc4)cc23)cc1	/	14.1µM*	?	/	/	/
CC1CCC(C(C)C)C(OC(=O)COC(=O)c2ccc(=O)[nH]c2)C1 (stereo unspecified)	27.9	?	-28.6%	0.9%	-14.3%	19.8%
CC(C)c1ccc2c(c1)C1(NN=C(c3ccccc3)S1)C(=O)N2 (stereo unspecified)	-12.9	6.51µM*	3.66µM*	?	5.01µM*	5.62µM*
CCN1CCN(Cc2cc(=O)oc3ccc(C)cc23)CC1	-12.3	-8.7%	-8.8%	6.3%	-4.1%	-8.9%
O=S(=O)(NCC(c1ccco1)N1CCN(c2ccc(F)cc2)CC1)c1ccc(F)cc1 (stereo unspecified)	25.3	?	23.1µM*	-11.9%	0.0%	11.2%
CCCCn1nnnc1C1(C)CCC(=O)N1CCCn1ccnc1 (stereo unspecified)	-6.8	16.4µM*	20.6µM*	/	/	/
O=C(CCNC(=O)c1ccccc1Cl)Nc1cccc(C(F)(F)F)c1	-18.5	-18.2%	-9.7%	3.2%	-2.4%	12.8%[10 µM]
C=CC1=C(C(=O)O)N2C(=O)[C@@H](NC(=O)/C(=N/OCC(=O)O)c3csc(N)n3)[C@H]2SC1 (stereo in doubt)	/	-0.8%[21.1 µM]	-9.8%[21.1 µM]	/	/	/
Nc1nc(C(F)(F)F)cc(=O)n1N	-9.6	-14.1%	-19.7%	0.4%	-7.5%	24.4%
CCn1c(=NC(=O)CSC(C)=O)sc2cc(OC)ccc21	25.1	?	?	-27.9%	?	10µM*
NC(=S)N/N=C/c1cccc(/C=N/NC(N)=S)c1	-99.7*	-24.0%	-9.4%	-12.2%	0.1%	-23.4%
CCNC(=O)[C@H]1O[C@H](n2cnc3c(N)nc(NCCc4ccc(CCC(=O)O)cc4)nc32)[C@@H](O)[C@@H]1O	/	?	0.2%	/	2.9%	0.5%
CC(C)(C)c1ccc(OCC(=O)Nc2ccncc2)c(Br)c1	39.5	7.31µM*	8.2µM*	-11.6%	?	?
CCN(CC)C(=O)C1CCN(S(=O)(=O)c2ccc(C3CNC(=O)C3)cc2)CC1 (stereo unspecified)	10.8	-21.7%	?	-6.1%	-0.1%	-11.0%
Cc1ccc(/C=N/NC(=O)c2ccccn2)s1	-8.2	?	?	?	22.4µM*	?
CCOc1ccc(N(CC(=O)Nc2ccc(C)c(C)c2)S(=O)(=O)c2c(C)noc2C)cc1	-24.0	10.3µM*	9.2µM*	?	?	?
COc1ccc(NC(=O)NC23CC4CC(CC(C4)C2)C3)cc1OC	-13.3	?	-17.5%	7.9%	27.7%	39.5%
O=C(Nc1ccc2c(c1)OCO2)c1cc(C2CCCCN2C(=O)c2ccc(Cl)cc2)on1 (stereo unspecified)	-0.7	20.6µM*	20.6µM*	/	/	/
CCC(C)(C)c1nnc(NC(=O)c2cccc([N+](=O)[O-])c2)s1	-22.3	-15.9%	-20.0%	?	?	12.6µM*
CC(C)C[C@@H](C(=O)O)N(Cc1cccc(CN([C@@H](CC(C)C)C(=O)O)S(C)(=O)=O)c1)S(C)(=O)=O	25.3	-0.7%	4.6%	-12.0%	-4.9%	-0.9%
COc1cc(/C=C(/Sc2nnc(-c3ccc(F)cc3)o2)C(=O)O)ccc1OC(F)F	-12.3	?	?	-2.9%	-5.4%	9.1%
Cc1ccc(C)c(C(=O)OCC(=O)NC(=O)NCc2ccccc2)c1	-14.3	?	-15.9%	/	/	/
CCC(Oc1ccccc1)C(=O)Nc1ccc(O)c(-c2nc3cc(C)ccc3o2)c1 (stereo unspecified)	/	?	-27.8%	/	/	/
O=C(Nc1cccc(/C=C/c2ccccn2)c1)c1ccc(-n2cncn2)c([N+](=O)[O-])c1	-76.2*	6.51µM*	16.4µM*	9.2µM*	/	/
Cc1ccc(CSc2ccc3nnc(-c4cccnc4)n3n2)cc1	30.5	4.11µM*	20.6µM*	-27.3%	2.8%	0.9%
SMILES	IL1B secr inh	DT40 TDP1 no CPT	DT40 TDP1 CPT	ELG1 DNA repair	Gal4-VP16 FLuc	RORgamma inh
COc1ccc(NC(=O)c2cncc(Br)c2)cc1S(=O)(=O)N1CCCCC1	-11.2	20.6µM*	?	14.6µM*	-8.8%	?
O=C(NCc1ccc(C(F)(F)F)cc1)C1CC(c2c(Cl)cccc2Cl)=NO1 (stereo unspecified)	?	?	?	-6.6%	6.7%	?
COc1cc(/C=N/NC(=O)c2ccc3c(c2)OCCO3)cc(Br)c1O	-24.1	?	-29.3%	?	?	15.8µM*
O=C(CSc1nnc(C2COc3ccccc3O2)o1)N1CCCCC1 (stereo unspecified)	-3.9	-8.9%	-8.4%	?	14.5%	16.2%
O=S(=O)(/N=C(/Nc1cccc2ccccc12)c1ccc(F)cc1)c1ccccc1	-19.2	?	?	-4.4%	22.9%	13.9%
CCCCN(CC)c1nc(C)nc2c1c(C)c(C)n2-c1c(C)cc(C)cc1C	/	/	/	/	?	2.24µM*
O=S1(=O)CC(N2CCN(CC3CC3)CC2)CN1CCc1ccccc1 (stereo unspecified)	14.2	?	-19.8%	/	/	/
C(=N\n1cnnc1)/c1ccccn1	20.0	-13.3%	-4.5%	6.8%	?	-35.6%
COc1ccccc1CNC(=O)C1CCN(Cc2nc(-c3cccc(Cl)c3)oc2C)CC1	-28.2	?	20.6µM*	?	-7.5%	-4.1%
COc1ccc(-c2cc(C(=O)N/N=C(\C)c3ccco3)c3ccccc3n2)c(OC)c1	-15.7	?	?	?	-29.8%	6.31µM*
CC1CCc2c(sc3ncnc(SC(C)C(=O)NCC4CCCO4)c23)C1 (stereo unspecified)	1.9	20.6µM*	25.9µM*	-12.0%	/	/
O=C(NC12CC3CC(CC(C3)C1)C2)c1cc([N+](=O)[O-])ccc1N1CCOCC1	-19.0	0.3%	-7.5%	11.0%	2.9%	13.2%
Cc1c(Cl)cccc1NC(=O)C(CCS(C)(=O)=O)N1Cc2ccccc2C1=O (stereo unspecified)	/	-37.6%	?	/	/	/
Cc1cc(NC(=O)CCCS(=O)(=O)c2nc(-c3cccs3)cc(C(F)(F)F)n2)no1	-69.5*	2.59µM*	2.59µM*	?	0.891µM*	5.62µM*
CCN(CC)S(=O)(=O)c1ccc(F)c(C(=O)NCCC(C)C)c1	0.0	?	?	-13.0%	-1.0%	-42.3%
Clc1ccc2nc(-c3cccc(Br)c3)c(Cc3ccccc3)n2c1	67.1	?	-21.0%	/	/	/
Cc1ccccc1-c1nc(Nc2ccncc2)c2ccccc2n1	/	-17.5%	-5.7%	/	-19.9%	7.08µM*
CCOC(=O)N1CCc2c(sc3c2c(=O)n(CCc2ccccc2)c(=O)n3Cc2ccc(C)cc2C)C1	/	23.1µM*	?	/	/	/
Cc1ccc(NC(CC(=O)c2ccccc2)C(=O)O)cc1Cl (stereo unspecified)	37.0	-22.8%	?	?	-5.7%	-38.8%
O=C1c2ccccc2C(=O)C1c1cc2ccccc2cn1	/	7.08µM*	1.78µM*	/	/	/
O=C(COC(=O)c1cc2c(s1)CCC2)Nc1ccc(F)cc1	0.0	14.6µM*	?	-3.5%	-0.2%	19.6%
